# Reference: PubChem BioAssay (NCATS)
# Inconclusive results are not listed. Unmarked numbers belong to inactive results. Active and inactive are the calls of the source. Calls come from the whole dose curve; as a rule, active = well fitted cell-killing curve with a large enough effect; inconclusive = small, poorly fitted or top-dose-only effect, or effect the other way; inactive = flat fitted curve, though single readings scatter.
# System: HeLa
# Test: Primary qHTS to identify gynecologic anti-cancer compounds using libraries of approved drugs and bioactive compounds (AID 1345084); note: nearly all actives have a fitted effect of over 55% in size
# Conditions: Gynecologic cancer cell panel viability, ATPlite luminescence, 48 h; series mostly up to 57.5 µM; activity change, negative = cytotoxicity: at the top concentration
# Method in brief: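 Cells, 1,000 per well, plated 16 h, then exposed 48 h at 37 C to compounds. Viability by ATPlite luminescence after 15 min at room temperature.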
# % is set by controls: 0 for no effect and ±100 for the full control effect; potency is the fitted concentration of half-maximal effect.
SMILES,"activity change, negative = cytotoxicity",Potency
CC(O)C(C)n1ncn(-c2ccc(N3CCN(c4ccc(OCC5COC(Cn6cncn6)(c6ccc(Cl)cc6Cl)O5)cc4)CC3)cc2)c1=O (stereo unspecified),6.96%,–
CN(C)C(=O)Nc1cccc(-c2ccc(N(C)C)cc2)c1,-1.78%,–
C[C@@H]1CCCN1CCc1cc2cc(-c3ccc(C#N)cc3)ccc2o1,-1.82%,–
Cc1cc(C(=O)Nc2cc(Nc3ccc4c(/C=C/c5ccccn5)n[nH]c4c3)ccc2F)n(C)n1,-23.4%,–
COc1nc2ccc(Br)cc2cc1[C@@H](c1ccccc1)[C@@](O)(CCN(C)C)c1cccc2ccccc12,-0.9%,–
Cn1ncc(Cl)c1-c1cc(C(=O)N[C@H](CN)Cc2ccc(F)c(F)c2)oc1Cl,-22.3%,–
C=C1CC[C@@H](O)[C@]2(C)C[C@H]3OC(=O)C(=C)[C@H]3CC12 (stereo partly specified),1.96%,–
C[C@@H]1O[C@@H](O[C@H]2[C@@H](OC(=O)[C@]34CCC(C)(C)CC3C3=CCC5[C@@]6(C)C[C@H](O)[C@H](O[C@@H]7O[C@H](CO)[C@@H](O)[C@H](O)[C@H]7O[C@@H]7OC[C@@H](O)[C@H](O)[C@H]7O)[C@@](C)(C(=O)O)C6CC[C@@]5(C)[C@]3(C)CC4)OC[C@H](O)[C@@H]2O)[C@H](O)[C@H](O)[C@H]1O[C@@H]1OC[C@@H](O)[C@H](O)[C@H]1O (stereo partly specified),-12.9% [at 6.55 µM],–
COc1ccc(N2CCN(C(=O)c3cc4c(s3)-c3ccccc3S(=O)(=O)C4)CC2)cc1,-10%,–
C=C1/C(=C/C=C2\CCC[C@]3(C)[C@@H]([C@@H](C)OCCC(O)(CC)CC)CC[C@@H]23)C[C@@H](O)C[C@@H]1O,-1.4%,–
O=C(NO)c1ccc(CC(=O)N(CCO)c2ccccc2)cc1,-2.23%,–
Fc1ccc(N2CCCCC2)c(NC(=S)c2ccncc2)c1,4.95%,–
CCC(C(C)O)n1ncn(-c2ccc(N3CCN(c4ccc(OCC5COC(Cn6cncn6)(c6ccc(F)cc6F)C5)cc4)CC3)cc2)c1=O (stereo unspecified),-5.73%,–
NC(=O)N1CCC(CC(=O)N2CCC(C3c4ncc(Br)cc4CCc4cc(Cl)cc(Br)c43)CC2)CC1 (stereo unspecified),-1.06%,–
CC(C)c1cccc(C(C)C)c1NC(=O)Nc1ccc(Sc2ccc([N+](=O)[O-])cc2)cc1,-24.8%,–
CN1CCN(S(=O)(=O)c2ccc(-c3cnc(N)c(C(=O)Nc4cccnc4)n3)cc2)CC1,4.97% [at 25.3 µM],–

SMILES,"activity change, negative = cytotoxicity",Potency
Nc1nccc(-c2c(-c3ccc(F)cc3)ncn2C2CCCCC2)n1,1.62%,–
CC(C)C[C@@H]1NC(=O)[C@@H](Cc2ccccc2)NC(=O)C(CCCCCC(=O)C2CO2)NC(=O)[C@@H]2CCCCN2C1=O (stereo partly specified),-4.78% [at 25.3 µM],–
CC(=O)C1(C)CCC2C3C=C(C)C4=CC(=O)CCC4(C)C3CCC21C (stereo unspecified),–,14.1 µM (active)
CC(=O)OC1C(OC(=O)c2ccccc2)C2C(=C(C)CCC2(C)C)C23CCC(C)(C2)C(=O)CC13 (stereo unspecified),-11.4% [at 25.3 µM],–
COc1ccc2[nH]c(=O)c3c(c2c1)OC(C)(C)C=C3,-8.13%,–
CCN(CC)CCCCCCNc1cc(OC)cc2c(C)ccnc12,4.81%,–
O=C(N[C@@H]1CCCc2c1cnn2-c1ccc(F)cc1F)c1ccccn1,-2.69%,–
CCCc1ccc(OCC(=O)N(Cc2nc(-c3cccnc3)no2)C(C)C)cc1,-17.7%,–
CC(C)OC(=O)N1CCC(Oc2ncnc3c2cnn3-c2ccc(S(C)(=O)=O)cc2F)CC1,-1.17%,–
CC1=C(c2ccc(NC(=O)c3c(F)cccc3F)cc2)CN(c2nccs2)CC1,-2.84%,–
CCCc1cc2c(N3CCN(C4=NCC(C)(C)S4)CC3)ncnc2s1,-1.35%,–
O=C(NCCO)c1cccc(-c2cc(Nc3ccc(OC(F)(F)F)cc3)ncn2)c1,-3.25%,–
O=c1cc(NCCCN[C@@H]2CCOc3c(Br)cc(Br)cc32)[nH]c2ccsc12,8.14%,–
C=C1C(=O)O[C@@H]2/C=C(\C)CC/C=C(\C)CC[C@@H]12,4.2%,–
C=C1C(=O)O[C@@H]2[C@H]1CC[C@H](C)[C@]1(CCC(=O)O1)C2(C)O (stereo partly specified),-1.76%,–
